Consider 8 compounds from PubChem BioAssay (NCI).

Molecules are shown by their SMILES. This is part of a sample that, as a whole, favours compounds with a hit. Of some 83,000 tested, about 20% had one in any assay.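 Treatment: one concentration, 48 hours, 96-well format. Scoring: percent growth, with anything below 10 considered active.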 A number with no mark means an inactive call. The source made the active and inactive calls.

Test systems include HCT-15 colon; HT29 colon; SNB-75 CNS; SNB-19 CNS; U251 CNS; PC-3 prostate; SK-MEL-5 melanoma; UACC-62 melanoma; LOX IMVI melanoma; SK-MEL-28 melanoma; SK-MEL-2 melanoma; EKVX NSCLC; SN12C renal; UO-31 renal; TK-10 renal; ACHN renal; CAKI-1 renal; CCRF-CEM leukemia; MOLT-4 leukemia.
Holding throughout (test): NCI-60 one-dose screen, 48 h (100 = growth as untreated, 0 = no growth, -100 = all killed)
Holding throughout (details): 10 µM unless noted

With `CC1(C)CC(O)CCCCCCOc2c(CN)cccc2NC(=O)c2nc(cnc2N)-c2ccc(cc2)S1(=O)=O` (configuration not stated), the growth in the assay on HCT-15 colon is -14.4% (active); with HT29 colon, 9.7% (active); with SNB-75 CNS it was 53.7%; with SNB-19 CNS, 8.06% (active); in the assay on U251 CNS it was -26.6% (active); with PC-3 prostate it was 22.6%. Moreover, the growth with SK-MEL-5 melanoma is -31.7% (active); with UACC-62 melanoma, 41.3%; in the assay with LOX IMVI melanoma, 13%; in the assay on SK-MEL-28 melanoma, 43.4%; in the assay with SK-MEL-2 melanoma, 25.4%; in the assay on EKVX NSCLC it was 86.2%. Moreover, the growth in the assay on SN12C renal is 20.1%; in the assay on UO-31 renal it was 27.8%; in the assay on TK-10 renal, 34.7%; with ACHN renal it was 24.7%; with CAKI-1 renal, 18.1%; with CCRF-CEM leukemia, -8.71% (active). Further, the growth in the assay on MOLT-4 leukemia was 2.43% (active).

On to `COc1ccc(CNCCN2C(=O)c3ccc4c5c(ccc(c35)C2=O)C(=O)N(CCNCc2ccc(OC)c(OC)c2OC)C4=O)c(OC)c1OC`, for which the growth is -51.2% (active) in the assay with HCT-15 colon; -45.7% (active) with HT29 colon; -12.6% (active) with SNB-75 CNS; -13.6% (active) in the assay with SNB-19 CNS; -46.1% (active) in the assay with U251 CNS; 0.0353% (active) in the assay with PC-3 prostate. For the same compound, the growth with SK-MEL-5 melanoma is -93.9% (active); in the assay with UACC-62 melanoma it was -72.2% (active); in the assay with LOX IMVI melanoma it was -27.9% (active); with SK-MEL-28 melanoma, -7.81% (active); with SK-MEL-2 melanoma, -62.9% (active); in the assay on EKVX NSCLC it was -28.3% (active). The growth with SN12C renal was -77.3% (active); with UO-31 renal, -19.6% (active); in the assay on TK-10 renal it was 30.3%; in the assay with ACHN renal it was -51.1% (active); with CAKI-1 renal it was -12.3% (active); in the assay on CCRF-CEM leukemia, -14.8% (active). Besides, the growth with MOLT-4 leukemia was -35.2% (active).

In the case of `N#CC1=C(/N=C/c2ccccc2)Oc2c(ccc3ccccc23)C1c1ccc([N+](=O)[O-])cc1` (configuration not stated), the growth in the assay on HCT-15 colon was 91.4%; in the assay on HT29 colon it was 102%; in the assay on SNB-75 CNS, 60.4%; with SNB-19 CNS, 94.9%; in the assay with U251 CNS, 97.4%; in the assay on PC-3 prostate it was 78.7%. In addition, the growth is 86.9% with SK-MEL-5 melanoma; 87.2% in the assay with UACC-62 melanoma; 90.4% in the assay on LOX IMVI melanoma; 118% with SK-MEL-28 melanoma; 90.8% in the assay on SK-MEL-2 melanoma; 70.7% in the assay on EKVX NSCLC. Further, the growth in the assay with SN12C renal is 93.5%; with UO-31 renal it was 59.5%; in the assay on TK-10 renal, 166%; with ACHN renal, 87.9%; in the assay on CAKI-1 renal, 70.1%; in the assay on CCRF-CEM leukemia it was 94.5%. In the assay on MOLT-4 leukemia, the growth was 94.4%.

As to `O=S(=O)(NCCNc1nccc(-c2c(-c3cccc(F)c3)nc3sccn23)n1)c1ccc(Br)cc1`, the growth was 29.2% in the assay with HCT-15 colon; 28.2% in the assay on HT29 colon; 75.3% in the assay with SNB-75 CNS; 59.3% in the assay on SNB-19 CNS; 53.4% with U251 CNS; 51% with PC-3 prostate. In addition, the growth in the assay on SK-MEL-5 melanoma was 31.5%; in the assay on UACC-62 melanoma it was 35.8%; in the assay on LOX IMVI melanoma, 38.5%; with SK-MEL-28 melanoma, 69.1%; with SK-MEL-2 melanoma, 71.7%; with EKVX NSCLC, 59.5%. Further, the growth was 42.9% in the assay with SN12C renal; 21.2% in the assay with UO-31 renal; 68.8% in the assay with TK-10 renal; 30.2% in the assay on ACHN renal; 35.1% in the assay on CAKI-1 renal; 51% in the assay on CCRF-CEM leukemia. Besides, the growth with MOLT-4 leukemia is 35.7%.

In the case of `CN1CCC(=C(c2ccccc2)c2ccccc2)C(c2ccccc2)C1` (configuration not stated), the growth with HCT-15 colon is 82.5%; in the assay on HT29 colon, 82.9%; with SNB-75 CNS, 88%; in the assay on SNB-19 CNS it was 95.5%; in the assay with U251 CNS it was 93.3%; in the assay with PC-3 prostate it was 93.6%. The growth is 101% in the assay on SK-MEL-5 melanoma; 97.1% with UACC-62 melanoma; 86% in the assay with LOX IMVI melanoma; 110% in the assay on SK-MEL-28 melanoma; 102% in the assay with SK-MEL-2 melanoma; 89% with EKVX NSCLC. Also, the growth in the assay with SN12C renal was 99.4%; in the assay on UO-31 renal it was 84.9%; with TK-10 renal, 96.2%; in the assay with ACHN renal it was 93.1%; with CAKI-1 renal it was 66.4%; with CCRF-CEM leukemia, 105%. The growth in the assay on MOLT-4 leukemia is 92.1%.

Turning to `O=C(NCCc1ccccc1)Nc1ccc2cc3ccc(NC(=O)NCCc4ccccc4)cc3nc2c1`, the growth in the assay with HCT-15 colon was 97.1%; in the assay on HT29 colon, 31.4%; in the assay on SNB-75 CNS, 17.1%; with SNB-19 CNS, -31.8% (active); in the assay on U251 CNS, -26.4% (active); in the assay on PC-3 prostate, 19.3%. Besides, the growth in the assay with SK-MEL-5 melanoma was 60.9%; in the assay on UACC-62 melanoma it was -51.2% (active); with LOX IMVI melanoma, -79.8% (active); in the assay with SK-MEL-28 melanoma it was -29.4% (active); in the assay with SK-MEL-2 melanoma, 0.339% (active); in the assay on EKVX NSCLC it was 71.9%. Besides, the growth with SN12C renal is -40.1% (active); in the assay with UO-31 renal it was 89.9%; in the assay with TK-10 renal, 99.2%; in the assay with ACHN renal, 100%; in the assay on CAKI-1 renal, 86.6%; with CCRF-CEM leukemia, 0.959% (active). Besides, the growth in the assay with MOLT-4 leukemia was -46.4% (active).

Consider `C=C(C)[C@@H]1CC[C@]2(C(=O)N3CCN(C)CC3)CC[C@]3(C)[C@H](CC[C@@H]4[C@@]5(C)CC[C@H](OCCC#N)C(C)(C)[C@@H]5CC[C@]43C)[C@@H]12`, for which the growth is 90.6% in the assay with HCT-15 colon; 27.6% in the assay on HT29 colon; 99.5% in the assay on SNB-75 CNS; 95.9% in the assay on SNB-19 CNS; 43.9% in the assay with U251 CNS; 72.2% in the assay on PC-3 prostate. Also, the growth in the assay with SK-MEL-5 melanoma was 94.8%; in the assay with UACC-62 melanoma it was 110%; in the assay with LOX IMVI melanoma, 53.5%; in the assay with SK-MEL-28 melanoma, 112%; with SK-MEL-2 melanoma, 97.7%; in the assay with EKVX NSCLC, 101%. Further, the growth in the assay on SN12C renal was 90.7%; in the assay on UO-31 renal it was 81.8%; with TK-10 renal, 106%; with ACHN renal, 103%; in the assay with CAKI-1 renal it was 99.8%; in the assay with CCRF-CEM leukemia, 23%. The growth in the assay on MOLT-4 leukemia is 59.7%.

Regarding `OC(c1ccc(F)c(C(F)(F)F)c1)c1cnccc1NC1CCCCC1` (configuration not stated), the growth with HCT-15 colon was 64.7%; in the assay on HT29 colon, 14.3%; in the assay with SNB-75 CNS, 68.7%; with SNB-19 CNS, 82.9%; in the assay on U251 CNS it was 63.5%; with PC-3 prostate, 58.7%. For the same compound, the growth was 49.4% in the assay with SK-MEL-5 melanoma; 71.2% with UACC-62 melanoma; 69.7% with LOX IMVI melanoma; 84.8% with SK-MEL-28 melanoma; 89.6% in the assay with SK-MEL-2 melanoma; 69.3% with EKVX NSCLC. Moreover, the growth in the assay on SN12C renal is 65.3%; in the assay on UO-31 renal, 49.6%; with TK-10 renal it was 71.1%; in the assay with ACHN renal, 81.9%; in the assay with CAKI-1 renal, 64.3%; in the assay on CCRF-CEM leukemia, 57.2%. Moreover, the growth with MOLT-4 leukemia is 56%.
